NCF1 inh = p47phox (human) inhibition; P14598; p47phox/p22phox peptide binding, fluorescence polarization, 2 h; inhibition, % at 24.7 µM; actives 0.53% (n = 220,000);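 further: 0% = p47phox with labelled peptide and 100% = labelled peptide alone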
UBC9 SUMO inh = blocks human SUMOylation mediated by UBC9. inhibition, % at 35 µM. actives 0.36% (n = 290,000). P63279. HTRF SUMOylation assay, SAE1/SAE2 + UBC9, in vitro; in the data active means inhibition above about 50%, passing the limit was not always enough
Target sequence (P63279 whole entry, looked up): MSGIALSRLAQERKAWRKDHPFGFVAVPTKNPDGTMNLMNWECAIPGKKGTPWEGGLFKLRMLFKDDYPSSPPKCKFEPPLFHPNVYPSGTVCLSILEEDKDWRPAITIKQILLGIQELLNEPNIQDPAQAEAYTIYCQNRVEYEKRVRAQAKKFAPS
eIF4E 4G PPI = eIF4E/eIF4G interaction inhibition in translation initiation; P63073+Q04637; TR-FRET eIF4E-eIF4GI(517-606) binding, 2 h; inhibition, % at 21.7 µM; actives 0.37% (n = 220,000); AID 782;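 further: 0% = full FRET control wells and 100% = background wells lacking eIF4GI fragment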
14-3-3 Bad PPI = disrupts binding of bovine 14-3-3 zeta to phospho-Bad peptide | TR-FRET 14-3-3zeta/Dy647-pBad peptide displacement, 1 h | inhibition, % at 21.7 µM | actives 0.71% (n = 220,000) | AID 781;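 active means inhibition above about 70%, limit read from the data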;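 further: 0% = full 14-3-3 plus peptide FRET controls and 100% = background without 14-3-3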
Target sequence (P63103 whole entry, looked up): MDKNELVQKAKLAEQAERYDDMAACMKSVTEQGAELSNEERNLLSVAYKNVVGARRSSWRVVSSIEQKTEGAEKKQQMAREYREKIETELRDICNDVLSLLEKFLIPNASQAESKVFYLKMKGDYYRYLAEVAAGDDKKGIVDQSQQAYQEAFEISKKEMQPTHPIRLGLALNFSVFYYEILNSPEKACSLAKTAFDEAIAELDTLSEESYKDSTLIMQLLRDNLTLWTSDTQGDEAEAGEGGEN
Starred values were filed as active, the others as inactive; ? = inconclusive; / = no result shown; ! = a repeat was not active; [ ] = dose if it differs, or a comment. Rows were chosen to be rich in hits. Some 1.3% of all compounds tested hit in one or more screens of this group.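 How the source made its calls, unless noted: active means inhibition above about 30% (limit read from the data); inactive means the rest.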

SMILES	NCF1 inh	UBC9 SUMO inh	eIF4E 4G PPI	14-3-3 Bad PPI
COc1cccc2c(=O)n(CC(=O)NC3CCCCC3)ccc12	-9	-4	-7	11
CSc1nc(SCC(=O)O)c2sc3nc(-c4ccccc4)c4c(c3c2n1)CCC4	-8	-7	57*	87*
CN(C)/C(=N\S(=O)(=O)c1ccccc1)c1ccc([N+](=O)[O-])cc1	-3	9	-2	-13
O=C(c1cccn2c(=O)c3ccccc3nc12)N1CCN(Cc2ccc3c(c2)OCO3)CC1	-10	43	/	/
NC(=O)N/N=C/c1ccc2cccc(OCc3ccccc3)c2n1	-9	58*	0	10
CCOc1ccc2noc3c2c1C(=O)c1ccccc1-3	44*	8	-9	11
Cc1ccc(OCC(=O)Nc2cccc(S(=O)(=O)N3CCCCCC3)c2)c([N+](=O)[O-])n1	0	15	0	-9
O=C(Nc1ccc2oc(-c3ccc4ccccc4c3)nc2c1)c1ccc2c(c1)OCCO2	4	55*	-4	51
CC1=C(C(=O)Nc2ccccc2C(=O)NCCCN2CCN(C)CC2)SCCO1	/	18	/	/
O=C(Nc1ccc2nc(-c3ccco3)c(-c3ccco3)nc2c1)NC1CC1	-52	?	41*[fluorescence artefact?]	45
Cc1ccc(SCC(=O)c2ccc(CC(=O)O)s2)cc1	-16	27	3	-3
CN(/N=C/c1ccncc1)C1=NS(=O)(=O)c2ccccc21	-11	21	0	79*
CC(=O)N1CC(=O)N(Cc2ccccc2)/C(=C/c2ccccc2)C1=O	134*	-1	2	1
COC(=O)C(NC(C)=O)(Nc1ccc(C)cn1)C(F)(F)F (configuration not stated)	0	-13	0	-6
Oc1cccc(NC(=S)Nc2ccccc2)c1	8	12	-9	99*
O=C(c1ccc2ncsc2c1)N1CCCCC1	/	-11	/	/
CCn1c(C)c(C(C)=O)c(N2CCN(C(=O)c3ccco3)CC2)nc1=S	1	1	71*	43
O=C1NN(c2ccc(Cl)cc2)C(=O)/C1=C\c1ccc(-c2cccc(C(=O)O)c2)o1	-21	32	32*	64
CCC(C)CCN1C(Nc2ccccc2)=NC[C@@H]1C (some centres not stated)	/	12	/	/
O=S(=O)(Nc1cccc(-n2cnnn2)c1)c1cc(Cl)ccc1Cl	/	5	/	/
COc1ccc(N2CCN(C(=O)Cn3nnc(-c4ccc(N(C)C)cc4)n3)CC2)cc1	17	3	-8	77*
S=C(Nc1ccc2cn[nH]c2c1)Nc1ccccc1Cl	-19	88*	-2	-14
O=C(COC(=O)CNC(=O)c1ccccc1)Nc1ccc(F)c([N+](=O)[O-])c1	9	-2	-4	-9
Cn1c(OCc2ccc3c(c2)OCO3)nc2c1c(=O)n(Cc1ccc(Cl)c(Cl)c1)c(=O)n2C	55*	-7	-2	-2
COc1ccc(S(=O)(=O)Nc2cc(S(=O)(=O)c3ccccc3)c(O)cc2C)cc1	/	-1	/	/
SMILES	NCF1 inh	UBC9 SUMO inh	eIF4E 4G PPI	14-3-3 Bad PPI
CC(C)(C)N1OC2CC1c1nc3ccccc3n1C2 (configuration not stated)	50*	16	-6	-3
Cc1[nH]n(-c2ccccc2)c(=S)c1C=Nc1ccc([N+](=O)[O-])cc1	87*	-14	0	-15
CC(NC(=O)COC(=O)/C=C/c1ccco1)c1ccccc1 (configuration not stated)	-12	14	1	-3
CCN(CC)CCOC(=O)c1ccc(NC(=O)C(C)NC(=O)C23CC4CC(CC(C4)C2)C3)cc1 (configuration not stated)	-26	-6	-2	-14
Cc1cc2nc3c(=O)[nH]c(=S)[nH]c3nc2cc1NC(=O)C(F)(F)F	/	60*	/	/
O=C(Nc1ccc2oc(-c3ccc(Cl)c(Cl)c3)nc2c1)c1ncn[nH]1	-9	-1	-34	75*
CCOC(=O)C1=C(C)NC2=C(C(=O)CCC2)C1c1cn(Cc2ccc(Cl)cc2Cl)nc1-c1ccccc1 (configuration not stated)	-2	-2	2	4
CC1(C)Cc2c(sc3nc(NCCN4CCOCC4)n4ncnc4c23)CO1	1	4	61*	-13
COC(=O)CC1C(=O)NCCN1C(=O)Nc1ccc(Cl)cc1 (configuration not stated)	-9	-3	0	-16
CCOC(=O)C1(CC)CC(CSc2nc3ccccc3[nH]2)OC1=O (configuration not stated)	1	10	10	72*
O=C(/C=C1\C(=O)Nc2ccccc21)/C=C1\C(=O)Nc2ccccc21	29	9	18	93*
Cc1cc(Cl)ccc1OCCCC(=O)Nc1cccnc1	-3	10	7	75*
Cc1ccc(C=Nc2cc([N+](=O)[O-])ccc2C)s1	-6	-9	0	-11
O=C(NCC(c1ccc(F)cc1)N1CCOCC1)c1ccc(Br)o1 (configuration not stated)	-10	4	9	60
CC(C)c1ccc(CNC(=O)CSCC(=O)Nc2ccc3ccccc3c2)cc1	-20	-59	3	-2
COc1ccc(N2C(=O)CCC(C(=O)NCc3cccnc3)C2c2ccc(OC)c(OC)c2)cc1 (configuration not stated)	200*	11	3	16
NN1C(=O)/C(=C\c2ccco2)SC1=S	-10	91	0	2
O=C(c1ccc2c(c1)[nH]c(=S)n1c3ccccc3nc21)N1CCN(c2ncccn2)CC1	-7	61*	-13	25
CC(C)CCC(C)NC(=O)CN1C(=O)NC(C)(c2ccc3ccccc3c2)C1=O (configuration not stated)	/	5	/	/
Nn1cnnc1N/N=C\c1ccc(-c2ccccc2[N+](=O)[O-])o1	-5	98*	2	-4
O=C(NC1CCCCNC1=O)c1ccc(Cl)cc1 (configuration not stated)	-10	0	3	0
O=C(O)CCCC(=O)NCc1ccccn1	-5	17	1	-16
CC(OC(=O)c1ccccc1NS(=O)(=O)c1cccc(N)c1)C(=O)N(C)Cc1ccccc1 (configuration not stated)	-4	-11	-1	8
O=C(NN1C(=O)/C(=C/C=C/c2ccco2)SC1=S)c1ccncc1	-84	/	37*	71*
Cn1c(=O)c(C(=S)NC(=O)C2CC2)c(N)n(Cc2ccccc2)c1=O	-6	4	-7	-1
SMILES	NCF1 inh	UBC9 SUMO inh	eIF4E 4G PPI	14-3-3 Bad PPI
CCC(=O)N1CCN(CCN=CC2=C(O)CC(c3ccc(OC)cc3)CC2=O)CC1 (configuration not stated)	3	-8	3	-4
COc1ccc(-c2nnc(SCC(=O)Nc3cc(S(=O)(=O)N4CCCCC4)ccc3Cl)n2N)cc1	-27	-12	8	21
CN1CCN(C2=Nc3ccccc3Oc3ccc(Cl)cc32)CC1	38*!	-14	0	-3
O=C(O)c1ccc(NC(=O)c2ccccc2NC(=O)c2ccccc2Cl)cc1	/	6	/	/
O=C(NC1CC1)C1=C[C@@H](C2CCCCC2)C[C@@H](OCc2ccc(CO)cc2)O1	/	0	0	0
CCCc1cc(=O)n2[nH]cnc2n1	32*	0	-9	5
O=C(NC(=S)NNC(=O)c1ccco1)c1ccc(Br)cc1	/	-56	/	/
COc1ccc(NC(=O)CSc2ccccn2)cc1OC	-10	-5	-3	72*
O=C(CN1C(=O)S/C(=C\c2ccc(-c3cc(C(=O)O)ccc3Cl)o2)C1=O)Nc1ccc2c(c1)OCO2	/	84*	/	/
CCCCc1ccc(NC(=S)NCCc2ccc(F)cc2)cc1	-9	-21	-2	-6
Cc1coc(=N)n1CC(=O)c1ccc(Cl)cc1	-4	-4	4	-16

Source: PubChem BioAssay
